Results on 40 compounds are retold here after PubChem BioAssay (NCATS).

Results filed as inconclusive are left out. Calls of active or inactive are those of the source. Calls follow the shape of the dose curve; as a rule, active = well fitted inhibition curve with a large enough effect; inconclusive = small, poorly fitted or top-dose-only effect; inactive = flat fitted curve, though single readings scatter.
% is scaled to controls: 0 for no effect and ±100 for the full control effect.

Sequence of Calcium and integrin-binding protein 1 (Homo sapiens) (Q99828 whole entry, looked up): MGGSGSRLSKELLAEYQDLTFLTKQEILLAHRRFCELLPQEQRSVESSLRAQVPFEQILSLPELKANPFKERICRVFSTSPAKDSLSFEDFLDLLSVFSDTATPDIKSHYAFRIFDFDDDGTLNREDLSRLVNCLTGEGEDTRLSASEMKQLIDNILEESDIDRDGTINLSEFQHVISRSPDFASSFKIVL

The target of this experiment is Calcium and integrin-binding protein 1 (Homo sapiens) (UniProt Q99828). As to the kind of experiment: Primary qHTS for Identification of Calcium Integrin Binding Protein 1 (CIB1) Competitor (AID 1508620).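 Also: GST tagged CIB1 binding a fluorescein labelled alphaIIb integrin peptide tracer; top concentration of the series differs between compounds.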 The settings on record: CIB1-GST / FITC-alphaIIb peptide fluorescence polarization; series mostly up to 114 µM; activity change, negative = inhibition: at the top concentration. An outline of the steps:
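Fluorescence polarization competition: CIB1-GST (1 uM final) preincubated with compound 15 min at room temperature, then FITC-labeled alphaIIb peptide (100 nM final) added for another 15 min. Polarization read at Ex 480/Em 540.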
In the case of `Fc1cccc(Nc2nc(-c3ccncc3)nc3ccccc23)c1`, the “activity change, negative = inhibition” value was 9.62% (inactive).
For `CC(=O)N1CCN(c2ccc(NCc3cccc(C)c3)cc2)CC1` the value was -15.5% (inactive).
As for `CC(=O)N1CCN(c2ccc(NCc3ccco3)cc2)CC1`, the “activity change, negative = inhibition” value is -12% (inactive).
With `Cc1ccccc1C(=O)N1CCc2cc(-n3cc(NC(=O)Cc4ccccc4)cn3)ccc21` the figure was 2.64% (inactive); with `Fc1ccccc1-c1nc(NCc2ccc(-c3cccnc3)cc2)c2ccccc2n1`, 2.9% (inactive).
With `COc1cccc(CNc2ccc(S(=O)(=O)Nc3cccc4ccncc34)cc2)c1O` the figure was 5.66% (inactive).
Take `CS(=O)(=O)N1CCN(c2nc(-c3ccc(Br)cc3)cs2)CC1`: the “activity change, negative = inhibition” value was 1.11% (inactive).
Consider `CCc1nnc2sc(-c3ccc(C)c(NC(=O)c4ccc(-c5cccc(Cl)c5)o4)c3)nn12`, for which the “activity change, negative = inhibition” value is 1.32% (inactive).
For `CCOc1cc(CCNC(=O)c2cc3sccc3n2Cc2ccccc2)cc(F)c1OCC` the value was 4.75% (inactive).
With `N#Cc1ccc(CNc2nc(-c3ccccc3C(F)(F)F)nc3ccccc23)cc1` the figure was 5.03% (inactive); with `Cc1ccc2oc(NC3=NC4(CCCC4)C4=C(CCCC4=O)N3)nc2c1`, -6.35% (inactive); with `O=C(Nc1ccc2c(c1)OCO2)Nc1nnc(-c2ccncc2)s1`, -0.369% (inactive).
As for `CCOc1ccccc1-c1nnc2n1N=C(c1cc(OC)ccc1OC)CS2`, the “activity change, negative = inhibition” value is 2.98% (inactive).
With `COc1cccc(-c2ccc3ncnc(NCc4cccc(C)c4)c3c2)c1` the figure was 4.84% (inactive); with `COc1ccc2ncnc(NCC3CCCO3)c2c1-c1ccc2c(c1)OCO2` (stereo not given), -3.78% (inactive); with `Cc1cccc(C[C@H](C(=O)O)N2C(=O)c3ccc(C(=O)O)cc3C2=O)c1`, 1.27% (inactive).
For `O=C(Nc1ncc(Cc2ccc(C(F)(F)F)cc2)s1)c1ncc(-c2ccccc2)[nH]1` the value was 3.58% (inactive).
As to `Cc1cc(C)cc(Cn2ncc3c4sc(C)cc4n(C)c3c2=O)c1`, the “activity change, negative = inhibition” value was 11.8% (inactive).
As to `COCCCc1cc(F)c(S(=O)(=O)N2CCN(S(=O)(=O)c3ccc4c(c3)OCCO4)CC2)cc1F`, the “activity change, negative = inhibition” value was 1.13% (inactive).
With `C=CCNc1oc(C2CCCC2)nc1C#N` the figure was -3.27% (inactive); with `CCCn1c(C)nc2c(NCCN(CC)CC)nc(C)nc21`, 8.2% (inactive).
With `COc1ccc(C2Nc3ccccc3C(=O)N2Cc2ccco2)cc1COc1c(C)cc(NC(C)=O)cc1C` (stereo not given) the figure was -7.34% (inactive); with `CC(C)Oc1cccc(-c2cnc(N3CCC(C(N)=O)CC3)s2)c1`, 1.76% (inactive).
For `CC(=O)c1ccc(N2CCN(S(=O)(=O)c3ccc4c(c3)CCCC(=O)N4)CC2)cc1` the value was 4.04% (inactive).
For `COc1cccc(C2c3c(ncn(-c4ccc(C)cc4)c3=N)Oc3ccc4ccccc4c32)c1` (stereo not given), the “activity change, negative = inhibition” value was 0.972% (inactive).
For `CN(Cc1ccc(-c2ccccc2)cc1)c1nc(-c2ccccc2C(F)(F)F)nc2ccccc12` the value was 2.07% (inactive).
With `CC(Cc1cnccn1)Nc1cnc2c(O)ccc(C(=O)O)c2c1` (stereo not given) the figure was -8.37% (inactive); with `CCCCN1C(=O)c2ccccc2NC1c1ccc(OC)c(COc2c(C)cc(NC(C)=O)cc2C)c1` (stereo not given), 1.72% (inactive); with `CCCCCNc1oc(-c2cccc3ccccc23)nc1C#N`, 2.34% (inactive).
For `COc1ccc(OCc2cc(C3Nc4ccccc4C(=O)N3Cc3ccccc3)ccc2OC)cc1` (stereo not given) the value was 5.42% (inactive).
As to `COc1cc(O)c(C(CC(=O)N2CCCC(C(C)C)C2)c2ccc3c(c2)OCO3)c(OC)c1` (stereo not given), the “activity change, negative = inhibition” value is -0.858% [at 228 µM] (inactive).
For `O=C(Nc1ccc(-n2cncn2)c(C(F)(F)F)c1)Nc1nnc(-c2ccncc2)s1` the value was 9.14% (inactive); for `N=c1c2c(ccn1CCCc1ccccc1)Oc1ccc3ccccc3c1C2c1ccccc1` (stereo not given), 7.15% (inactive).
With `Cc1cc(C)nc(NC(=S)N2CCN(c3ncccc3Cl)CC2)c1` the figure was -5.09% (inactive).
For `Cn1c2cc(B(O)O)sc2c2cnn(Cc3ccc(F)cc3F)c(=O)c21` the value was -7.28% (inactive); for `O=C(O)c1cc(Br)c(O)c2ncccc12`, -11.2% (inactive).
With `CSc1cnc(-c2ccccc2C(C)C)nc1NCc1ccc(-c2cccnc2)cc1`, the “activity change, negative = inhibition” value was 2.63% (inactive).
For the compound `Cc1cc2c(s1)c1cnn(Cc3cc(Cl)ccc3F)c(=O)c1n2C`, the “activity change, negative = inhibition” value was 6.84% (inactive).
With `Cc1ccc(NS(=O)(=O)c2cc3c(cc2Cl)NC(=O)C3)cc1C` the figure was -1.13% (inactive).
For `CC(=O)Nc1sc2c(c1-c1ccc(C#N)cc1)CCNC2` the value was -1.39% (inactive).
